Bioassay records (PubChem BioAssay)
Hits are enriched below; roughly 11% of the tested compounds scored in any of these assays.
ALDH1A1 block: qHTS Assay for Inhibitors of Aldehyde Dehydrogenase 1 (ALDH1A1); Aldehyde dehydrogenase 1A1 (Homo sapiens), P00352; Purified ALDH1A1, NADH fluorescence, propionaldehyde substrate; Potency, µM (titrated, usually from 75.3 µM), for inactives: at the top dose activity, negative = inhibition, actives largely listed as inhibitors; 220,000 tested, 7.3% active;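 further: potency means the concentration at half of the fitted maximal effect; plate controls were no enzyme wells and a reference inhibitor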
Target sequence (P00352 whole entry, looked up): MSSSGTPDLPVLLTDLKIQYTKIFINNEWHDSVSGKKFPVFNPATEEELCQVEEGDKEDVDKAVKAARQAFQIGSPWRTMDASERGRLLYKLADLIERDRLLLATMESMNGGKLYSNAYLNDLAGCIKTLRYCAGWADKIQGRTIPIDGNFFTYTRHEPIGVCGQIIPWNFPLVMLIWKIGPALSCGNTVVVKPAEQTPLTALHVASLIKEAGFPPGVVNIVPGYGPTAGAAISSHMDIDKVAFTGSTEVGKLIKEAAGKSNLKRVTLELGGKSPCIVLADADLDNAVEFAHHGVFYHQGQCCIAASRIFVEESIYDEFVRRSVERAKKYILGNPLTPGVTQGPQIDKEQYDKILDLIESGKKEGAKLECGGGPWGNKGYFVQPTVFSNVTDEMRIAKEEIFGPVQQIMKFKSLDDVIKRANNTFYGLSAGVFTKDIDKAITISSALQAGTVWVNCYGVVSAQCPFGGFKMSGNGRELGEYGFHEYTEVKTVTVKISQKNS
IMPase Li inh: qHTS Assay for Identifying the Cell-Membrane Permeable IMPase Inhibitors: Potentiation with Lithium; CHO-M1 cells, IP1 TR-FRET (IP-One), carbachol + lithium; Potency, µM (titrated, usually from 59.4 µM), for inactives: top-dose activity, negative = IMPase inhibition, usual class: inhibitors; 210,000 tested, 0.35% active; active means well fitted inhibition curve with a large enough effect; inconclusive means small, poorly fitted or top-dose-only effect; inactive means no such curve, though single readings can be large or run the other way;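 further: IP1 builds up when IMPase is blocked and the TR-FRET signal falls; potency means the concentration at half of the fitted maximal effect; plate controls were basal vehicle for no effect and high inhibitor control for full effect; nearly all actives have a fitted effect of over 50% in size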
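Readout is a homogeneous TR-FRET IP1 immunoassay (Ex 320, Em 665 and 620), where raised cytosolic IP1 lowers signal. Cells were CHO-M1 treated 30 min at 37C with test compounds plus a little lithium; AC50 values came from Hill-equation fitting.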
IMPase cell inh: qHTS Assay for Identifying the Cell-Membrane Permeable IMPase Inhibitors. Inositol monophosphatase 1 (Rattus norvegicus), P97697. CHO-M1 cells, IP1 accumulation, HTRF TR-FRET ratio. inhibition (IP1 accumulation), % at 46.1 µM. 120,000 tested, under 10 active. AID 901, 2007; active means well fitted curve in the direction sought with a large enough effect in the signal ratio, not every such curve was filed as active; inconclusive means small, poorly fitted or top-dose-only effect, or a change in a side signal; inactive means no such curve, though single readings can be large or run the other way; the % refers to the signal ratio;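 further: cells stimulated with carbachol in lithium chloride buffer; plate controls were DMSO basal wells for no effect and reference inhibitor wells for full effect; higher means more IMPase inhibition seen as more IP1 and lower FRET ratio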
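Carbachol-driven Gq signalling in CHO-M1 cells (2000/well) generates IP1. Compounds that block IMPase raise IP1 and so reduce the FRET signal from Eu-anti-IP1 and d2-IP1 after a 10 min room-temperature lysis.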
HPGD inh: qHTS Assay for Inhibitors of HPGD (15-Hydroxyprostaglandin Dehydrogenase); purified HPGD, NADH fluorescence kinetic, PGE2 substrate; Potency, µM, for the others: at the highest dose activity change, negative = inhibition, hits mostly inhibitors; 150,000 tested, 4.3% active; AID 894, 2007; further: potency means the concentration at half of the fitted maximal effect
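20 nM HPGD preincubated 15 min at room temperature with compound in 50 mM Tris-HCl pH 8, 0.01% Tween 20. Started with 1 mM NAD+ and 30 uM prostaglandin E2; NADH fluorescence (360/450 nm) read 5 times over 30-s intervals, last minus first.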
PNC assembly inh: High Content Assay for Compounds that inhibit the Assembly of the Perinucleolar Compartment. PC3M PTB-GFP, PNC prevalence imaging, 16 h; active compounds read low. activity change (PNC), negative = inhibition, % at 10 µM. 140,000 tested, 3.1% active. AID 2417, 2010;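 active means readout at or below -70, meaning at least 70% loss of cells showing the perinucleolar compartment, a nuclear body marking cancer cells; inconclusive means readout between -30 and a set limit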;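 further: plate controls were DMSO wells for no effect and camptothecin positive control wells for full effect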
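Compounds are pinned in duplicate onto adhered PC3M cells stably expressing GFP-tagged PTB and incubated 16 h at 37 C. Cells are then fixed, nuclei stained with Hoechst, and PNC-positive cells counted.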
* marks the source's active call; other numbers are inactive results; ? = inconclusive; / = not tested or not shown; [ ] = another dose, or the depositor's remark. Unless noted, the call rests on the fitted dose curve; in most records, active means well fitted inhibition curve with a large enough effect (not every such curve was filed as active); inconclusive means small, poorly fitted or top-dose-only effect, or another doubt; inactive means no such curve, though single readings can be large or run the other way. Unless noted, on the % scale 0 is the no-effect control and ±100 the full control effect.

SMILES	ALDH1A1 block	IMPase Li inh	IMPase cell inh	HPGD inh	PNC assembly inh
CCOC(=O)CCCNC(=O)N1CCc2nc(COc3ccccc3)c3c(c2C1)CO[C@@H](C)C3	2%[13.5 µM]	-1%	/	-2%	/
CC(C)(C)OC(=O)N1CCC[C@H]1C(O)(c1ccccc1)c1ccccc1	9%	12%	/	0%	/
CC(C)c1ccccc1S(=O)c1ccccc1C(C)(C)O (configuration not stated)	24%[13.5 µM]	1%	/	-3%	/
Cc1ccc(-c2nc3sc(C(N)=O)c(N)c3c3c2CCCC3)cc1	1%	11µM*	/	?	-27
O=C(c1cccc(Cl)c1)N1CCC(N2CCC(C(=O)N3CCOCC3)CC2)CC1	-9%	-3%	/	/	/
Cc1cc(NC(=O)CSc2nc3ccsc3c(=O)n2Cc2ccccn2)n[nH]1	-26%	-7%[38.3 µM]	2	-14%	-16
COc1ccc(-n2sc3c(c2=S)-c2cc(OC)ccc2NC3(C)C)cc1	32µM*	17%	-8	-29%	-16
O=C(Nc1ccc2c(c1)OCO2)C(c1ccccc1)N1CCN(C(=O)c2ccco2)CC1 (configuration not stated)	3µM*	24%[38.3 µM]	0	-19%	14
CC(=O)c1cc2c(cc1O)OC(C)(C)C=C2	?	24%	/	25µM*	/
O=C(NCc1ccccc1)c1cccc(Br)n1	-13%	5%	/	32µM*	?
COc1ccc(/C=N/n2cnnc2SCc2ccccc2)cc1	-2%	11%[38.3 µM]	1	-1%	0
Cc1c(Cl)c([N+](=O)[O-])nn1CCCC(=O)Nc1sc2c(c1C#N)CCC2	13µM*	-1%	2	?	?
CC1=C[N+](=O)c2ccccc2[N+]1=O	14%[13.5 µM]	0%	/	-1%	/
Cc1ccc(-n2nnnc2SCC(=O)N2CC(=O)Nc3ccccc32)cc1	11µM*	66%[38.3 µM]	11	?	?
COc1ccc(C(=O)NCC(=O)OCC(=O)c2ccc3c(c2)OCCO3)cc1	7.9µM*	21%[38.3 µM]	5	-13%	-9
Cc1cc(N)c2ccccc2[n+]1CCCCCCCCCCCCCC[n+]1c(C)cc(N)c2ccccc21	?	35%	19	17%	/
CSc1ccccc1NC(=O)c1ccccn1	6%	-3%	/	/	/
Cc1nc2scc(C)n2c(=O)c1S(=O)(=O)Nc1cccc(C(F)(F)F)c1	/	/	0	/	/
COc1ccc(-c2cc(CNC(=O)CN(C)Cc3ccccc3)on2)cc1	4%	2%[38.3 µM]	3	25µM*	65
Cc1ccc(S(=O)(=O)N/N=C/c2c(F)cccc2Cl)cc1	28µM*	28%	/	-9%	-2
CC1(C)CC(=S)Nc2ccccc2S1	10µM*	1%	-7	16µM*	-100*
Cc1nnc(SCC(=O)N2CC(=O)Nc3ccccc32)n1C	6%	15%[38.3 µM]	5	-3%	8
C[C@@H]1CCC2[C@](C)(CO)[C@@H](O)CC[C@]2(C)[C@]12CCC(CO)(CCO)O2 (some centres not stated)	8%	15%	/	-6%	/
CS(=O)(=O)Nc1ccc(S(=O)(=O)Nc2nccs2)cc1	-5%	21%[38.3 µM]	-2	4%	-29
O=C(O)c1ccc(CNCc2ccccc2)cc1	6%[13.5 µM]	-3%	/	-13%	/
O=c1[nH]ncc2c3ccccc3n(Cc3ccccc3)c12	-6%	-8%[38.3 µM]	0	-13%	67
COc1ccc2sc3ccccc3c(=O)c2c1OC	-4%	-4%[38.3 µM]	?	6.3µM*	-19
N#C/C(=C/c1ccccc1[N+](=O)[O-])c1nc(C2CC2)cs1	11µM*	20%	13	?	-18
COC(=O)CCC(=O)OC1(C)C(=O)C2=CN(Cc3ccccc3)C(c3ccc(OC)cc3)=CC2=C(Br)C1=O (configuration not stated)	-15%[13.5 µM]	8%	/	-3%	/
Cc1ccc2nc3c(c(Nc4ccc(C)c(C)c4)c2c1)CCC3	/	/	-9	/	/
